Test results as given in PubChem BioAssay (NCATS).
Several values for one entry are separate records, joined by “and”; a condition that tells them apart may be missing. Equal values may be shown once. Records with an inconclusive call do not appear. Where a call stands in place of a potency, no number is given. The source holds several records for some structures; these can differ, active in one and inactive in another. Activity calls are given as the source filed them. Unless noted, the call rests on the fitted dose curve; in most records, active means well fitted curve in the direction sought with a large enough effect; inconclusive means small, poorly fitted or top-dose-only effect, or another doubt; inactive means no such curve, though single readings can be large; an effect the other way counts as inactive or inconclusive.

Key:
[1] = High-throughput drug toxicity screening in the BPDCN cell line Gen2.2 (AID 1224824; call rule not given here;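 further: cells exposed to compounds for 48 h before reading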); conditions: Gen2.2 BPDCN cells; at 45.8 µM (top of the series)
In short: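 Gen2.2, 500 cells/well, phenol red-free RPMI/10% FBS/Pen-Strep; 48 h cpd, 37 °C/5% CO2; CTG lum, 15 min RT. Norm: DMSO = 100%, bortezomib 9.2 uM final = 0%.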

[2] = High-throughput drug toxicity screening in the BPDCN cell line Cal-1 (AID 1224825; call rule not given here); conditions: Cal-1 BPDCN cell viability, qHTS; at 45.8 µM (top of the series)
In short: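 Cal-1 cells, 500 per well in phenol-red-free RPMI with 10% FBS, exposed to compounds for 48 hours at 37C, 5% CO2. Viability read by CellTiter-Glo luminescence; percent activity normalized to DMSO (100%) and 9.2 uM bortezomib final (0%).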

[3] = qHTS assay for measurement of the activity of small molecule inhibitors on Zika virus induced Caspase-3 activity in human iPSC derived neural progenitor cells (hNPCs) (AID 1224857); further: nearly all actives have a fitted effect of over 65% in size; further: potency means the concentration at half of the fitted maximal effect
In short: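 In medium with heparin 2 ug/ml and cyclopamine 2 uM, hNPCs (350 cells/well) received compound for one hour and then Zika virus at 2 FFU/cell; caspase activity was measured by Caspase-Glo 3/7 luminescence 6 h post-infection.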

[4] = qHTS assay for measurement of the activity of small molecule inhibitors on Zika virus induced Caspase-3 activity in human astrocytoma cells (AID 1224859)
In short: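 A cell-based luminescent caspase-3/7 assay used SNB-19 cells infected with ZIKV (2 FFU/cell) for 6 h following 1 h compound pretreatment.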

[5] = qHTS Screen of the MIPE 4.0 Collection Against Ewings Sarcoma (EW8) (AID 1259255); further: nearly all actives have a fitted effect of over 35% in size; further: potency means the concentration at half of the fitted maximal effect
In short: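 Log-phase cells in RPMI with 5% FBS attached for 4 h, then received compounds as a titration for 48 h at 37C, 5% CO2. Viability was read by CellTiter-Glo luminescence and normalized to DMSO and no-cell wells.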

[6] = qHTS assay to identify small molecule inhibitors of chordoma cells - UCH-1 (AID 1259355); further: nearly all actives have a fitted effect of over 55% in size; further: potency means the concentration at half of the fitted maximal effect
In short: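 Cells (800/well) were seeded and left overnight at 37 C, 5% CO2, then treated with drugs at 15 concentrations plus a combination mix of auranofin, camptothecin, doxorubicin, rubitecan and topotecan. Viability after 48hr was read by CellTiter-Glo luminescence.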

[7] = P-glycoprotein substrates identified in KB-8-5-11 adenocarcinoma cell line, qHTS therapeutic library screen (AID 1346987); further: nearly all actives have a fitted effect of over 65% in size; further: potency means the concentration at half of the fitted maximal effect
In short: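 KB-8-5-11: colchicine-selected sub-line of KB-3-1 over-expressing P-gp; assay medium lacked colchicine. 72 h drug exposure at 37 degree C, CellTiter-Glo.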

[8] = target: Atrial natriuretic peptide receptor 1 (Homo sapiens) (UniProt P16066); test: Natriuretic polypeptide receptor (hNpr1) antagonism - Pilot screen (AID 1347049; calls by dose curve;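 further: agonist-evoked cGMP luminescence read 20 min after hNppA addition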)
Chain of Atrial natriuretic peptide receptor 1 (Homo sapiens) (P16066 whole entry, looked up): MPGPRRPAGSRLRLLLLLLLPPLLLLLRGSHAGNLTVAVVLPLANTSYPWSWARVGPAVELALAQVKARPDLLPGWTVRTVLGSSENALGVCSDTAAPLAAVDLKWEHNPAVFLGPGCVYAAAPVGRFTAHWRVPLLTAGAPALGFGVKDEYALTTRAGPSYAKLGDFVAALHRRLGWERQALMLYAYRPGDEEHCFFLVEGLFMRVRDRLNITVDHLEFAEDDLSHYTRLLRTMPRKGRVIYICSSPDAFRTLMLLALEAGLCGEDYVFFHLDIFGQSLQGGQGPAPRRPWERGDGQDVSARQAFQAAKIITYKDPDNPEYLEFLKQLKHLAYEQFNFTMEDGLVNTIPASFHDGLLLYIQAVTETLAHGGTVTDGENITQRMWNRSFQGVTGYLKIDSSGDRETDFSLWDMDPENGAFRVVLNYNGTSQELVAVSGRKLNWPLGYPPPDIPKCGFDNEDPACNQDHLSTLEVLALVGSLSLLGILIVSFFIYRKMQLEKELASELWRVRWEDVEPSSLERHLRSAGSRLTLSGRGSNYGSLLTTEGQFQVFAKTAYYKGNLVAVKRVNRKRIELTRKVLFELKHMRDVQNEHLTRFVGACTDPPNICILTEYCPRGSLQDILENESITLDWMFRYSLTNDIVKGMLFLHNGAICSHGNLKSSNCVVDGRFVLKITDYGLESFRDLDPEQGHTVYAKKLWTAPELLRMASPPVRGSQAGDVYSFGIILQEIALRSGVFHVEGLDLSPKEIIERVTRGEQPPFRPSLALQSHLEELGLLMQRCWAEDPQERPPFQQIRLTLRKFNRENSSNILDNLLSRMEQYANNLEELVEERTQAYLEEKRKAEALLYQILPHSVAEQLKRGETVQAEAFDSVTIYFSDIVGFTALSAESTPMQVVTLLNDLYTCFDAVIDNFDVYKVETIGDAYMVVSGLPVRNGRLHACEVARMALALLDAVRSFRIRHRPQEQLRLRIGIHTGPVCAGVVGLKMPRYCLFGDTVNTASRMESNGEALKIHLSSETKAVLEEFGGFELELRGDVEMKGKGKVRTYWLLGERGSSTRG
In short: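 HEK293 cells expressing hNpr1 and GloSensor cGMP luciferase, 1500/well, loaded with 2% GloSensor reagent 2 h, compound 30 min at room temperature; luminescence read before and 20 min after 0.1 nM hNppA stimulation.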

[9] = target: Atrial natriuretic peptide receptor 2 (Homo sapiens) (UniProt P20594); test: Natriuretic polypeptide receptor (hNpr2) antagonism - Pilot subtype selectivity assay (AID 1347050; calls by dose curve)
Chain of Atrial natriuretic peptide receptor 2 (Homo sapiens) (P20594 whole entry, looked up): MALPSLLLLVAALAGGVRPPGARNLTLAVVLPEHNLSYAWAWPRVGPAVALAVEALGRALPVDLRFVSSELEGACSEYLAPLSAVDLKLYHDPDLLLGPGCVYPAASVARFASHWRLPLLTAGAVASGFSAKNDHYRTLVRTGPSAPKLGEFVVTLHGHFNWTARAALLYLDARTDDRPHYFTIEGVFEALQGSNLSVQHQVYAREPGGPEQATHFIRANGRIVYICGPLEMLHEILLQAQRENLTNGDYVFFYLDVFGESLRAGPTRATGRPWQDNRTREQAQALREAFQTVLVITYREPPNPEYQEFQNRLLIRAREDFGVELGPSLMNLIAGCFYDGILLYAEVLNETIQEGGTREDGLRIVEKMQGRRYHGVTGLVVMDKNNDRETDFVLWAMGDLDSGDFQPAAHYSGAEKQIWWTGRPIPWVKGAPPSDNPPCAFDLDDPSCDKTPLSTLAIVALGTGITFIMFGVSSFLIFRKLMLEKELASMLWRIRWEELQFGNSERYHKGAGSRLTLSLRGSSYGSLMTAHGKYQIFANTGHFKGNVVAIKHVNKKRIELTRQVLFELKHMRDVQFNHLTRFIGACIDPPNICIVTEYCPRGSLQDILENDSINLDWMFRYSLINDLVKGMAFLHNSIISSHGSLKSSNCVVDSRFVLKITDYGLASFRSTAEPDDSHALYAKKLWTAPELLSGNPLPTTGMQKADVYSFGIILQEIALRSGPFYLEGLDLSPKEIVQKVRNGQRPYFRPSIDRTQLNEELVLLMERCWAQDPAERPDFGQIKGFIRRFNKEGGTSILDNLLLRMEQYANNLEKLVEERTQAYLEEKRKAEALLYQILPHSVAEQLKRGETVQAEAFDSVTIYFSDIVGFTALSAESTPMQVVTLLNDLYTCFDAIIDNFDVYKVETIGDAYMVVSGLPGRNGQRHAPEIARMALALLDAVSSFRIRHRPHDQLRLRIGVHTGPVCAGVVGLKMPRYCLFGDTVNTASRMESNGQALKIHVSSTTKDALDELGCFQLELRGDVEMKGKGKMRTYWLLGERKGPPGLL
In short: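 HEK293 cells expressing hNpr2 and a GloSensor cGMP luciferase sensor, 1500/well, preloaded 2 h with 2% GloSensor reagent, compound 30 min, then 1 nM hNppC for 20 min. Antagonism from luminescence after versus baseline pre-read; LOPAC in 1:5 titrations.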

[10] = Identifying Small Molecule Inhibitors of Pancreatic Cancer Stem Cells (A278, Adherent) (AID 1259361); further: nearly all actives have a fitted effect of over 35% in size
In short: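 Spheroids grown 14 days in stem cell media on hydrogel-coated nonadherent plates; 2D lines seeded directly. Compounds added after 4 h attachment, 48 h at 37C, 5% CO2; CellTiter-Glo luminescence normalized to DMSO (no inhibition) and no-cell wells (full inhibition).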

[11] = NS1 protein of Zika virus - qHTS assay to identify small molecule inhibitors in human HEK 293 cells (AID 1347053); further: nearly all actives have a fitted effect of over 55% in size; further: potency means the concentration at half of the fitted maximal effect
In short: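 Following 20 h seeding, HEK 293 cells took compound, then 1 h later ZIKV MR766 (MOI = 0.5). Incubation ran 24 h at 37 C before TR-FRET detection of NS1; a drop in signal indicates inhibition.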

[12] = Immunotoxin (SS1P) sensitization/mitigation study. Vehicle arm (DMEM) (AID 1159513; call rule not given here; further: potency means the concentration at half of the fitted maximal effect)
[13] = qHTS assay to identify small molecule inhibitors of chordoma cells - UCH-2 (AID 1259356)
[14] = P-glycoprotein substrates identified in KB-3-1 adenocarcinoma cell line, qHTS therapeutic library screen (AID 1346986); further: nearly all actives have a fitted effect of over 60% in size;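 further: potency means the concentration at half of the fitted maximal effect; potency is for cytotoxicity meaning loss of cell viability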
In short: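 Compounds were tested in dose-response against KB-3-1 and KB-8-5-11 cells at 37 degree C for 72 h, and viability was measured by luminescence. AC50 values came from curve fitting with class-based activity calls.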

[15] = Immunotoxin (HA22) sensitization/mitigation study. Vehicle arm (PBS) (AID 1159510; call rule not given here; further: potency means the concentration at half of the fitted maximal effect)
[16] = Identifying Small Molecule Inhibitors of Pancreatic Cancer Stem Cells (SN12C, Spheroid) (AID 1259360); conditions: Potency: SN12C spheroid viability
In short: (§1)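 Pre-formed 14-day tumor spheroids or adherent cells dosed and incubated 48 h, 37C, 5% CO2. Viability assessed by CellTiter-Glo.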

[17] = Identifying Small Molecule Inhibitors of Pancreatic Cancer Stem Cells (A2780, Spheroid) (AID 1259357); conditions: Potency: A2780 spheroid viability;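 further: spheroids pre-formed over 14 days in stem cell medium on hydrogel; compound exposure lasted 48 h before the ATP luminescence read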
In short: as §1

[18] = Identifying Small Molecule Inhibitors of Pancreatic Cancer Stem Cells (Panc1, Spheroid) (AID 1259359);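 further: compound exposure lasted 48 h before reading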
In short: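 Spheroids grown 14 days in stem cell media on nonadherent hydrogel before screening; cells attached 4 h, then compound exposure 48 h at 37C, 5% CO2. CellTiter-Glo luminescence normalized to DMSO (no inhibition) and no-cell wells (full inhibition).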

[19] = Identifying Small Molecule Inhibitors of Pancreatic Cancer Stem Cells (Panc1, Adherent) (AID 1259362); conditions: Potency: viability; further: potency means the concentration at half of the fitted maximal effect;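 on viability, % of control: compound exposure lasted 48 h before the viability read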
In short: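 Luminescent ATP readout (CellTiter-Glo) quantifies surviving cells after a 48 h drug incubation. Normalization uses DMSO wells as no inhibition and media-only wells as full inhibition; bortezomib served as positive control.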

With Fc1ccc(C(OCCN2CCN(CCCc3ccccc3)CC2)c2ccc(F)cc2)cc1 the cell viability, % of control (lower = more cytotoxic) [1] was 57.3%, the viability (% of control) [2] was 3.89% and the Potency [3] was “inactive”. For the same molecule, the outcome [4] was “inactive”, the Potency [5] was 20.9 µM (active) and the Potency [6] was 31.6 µM (active). For the same molecule, the Potency [7] was 10.5 µM (active), the Potency [8] was “inactive” and the Potency [9] was “inactive”.
In the case of CNC(=O)c1ccc(N2C(=S)N(c3ccc(C#N)c(C(F)(F)F)c3)C(=O)C23CCC3)cc1F, the cell viability, % of control (lower = more cytotoxic) [1] is reported as 16.5%, the viability (% of control) [2] is reported as 7.78% and the Potency [3] is reported as “inactive”. For the same molecule, the outcome [4] was “inactive”, the IC50 (viability decrease) [10] was 23.5 µM (active) and the Potency [7] was “inactive”. The Potency [11] was “inactive”.
For COC[C@@H](NC(C)=O)C(=O)NCc1ccccc1, the cell viability, % of control (lower = more cytotoxic) [1] was 142%, the viability (% of control) [2] was 115% and the Potency [3] was “inactive”. The outcome [4] was “inactive”, the Potency [5] was “inactive” and the Potency [7] was “inactive”. For the same molecule, the Potency [11] was “inactive”.
In the case of CC(O)(CS(=O)(=O)c1ccc(F)cc1)C(=O)Nc1ccc(C#N)c(C(F)(F)F)c1 (centres undefined), the Potency [12] is reported as “inactive”, the cell viability, % of control (lower = more cytotoxic) [1] is reported as 9.43% and the viability (% of control) [2] is reported as 3.75%. The Potency [3] was “inactive”, the outcome [4] was “inactive” and the Potency [5] was 3.72 µM (active). The Potency [7] was “inactive”, the Potency [8] was “inactive” and the Potency [9] was “inactive”. The Potency [11] was “inactive”.
In the case of N[C@@H](Cc1ccc(N(CCCl)CCCl)cc1)C(=O)O, the cell viability, % of control (lower = more cytotoxic) [1] is reported as 5.36%, the viability (% of control) [2] is reported as 4.8% and the Potency [3] is reported as “inactive”. For the same molecule, the outcome [4] was “inactive”, the Potency [5] was 3.32 µM (active) and the Potency [7] was “inactive”. For the same molecule, the Potency [11] was 8.33 µM (active).
With O=c1[nH]c2ccccc2n1CCCN1CCC(n2c(=O)[nH]c3cc(Cl)ccc32)CC1 the cell viability, % of control (lower = more cytotoxic) [1] was 278%, the viability (% of control) [2] was 61.6% and the Potency [3] was “inactive”. For the same molecule, the outcome [4] was “inactive”, the Potency [6] was “inactive” and the Potency [13] was “inactive”. For the same molecule, the Potency [8] was “inactive” and the Potency [11] was “inactive”.
With CN(C)CCc1ccc(O)cc1 the cell viability, % of control (lower = more cytotoxic) [1] was 191%, the viability (% of control) [2] was 108% and the Potency [3] was “inactive”. For the same molecule, the outcome [4] was “inactive”, the Potency [5] was “inactive” and the Potency [6] was “inactive”. For the same molecule, the Potency [13] was “inactive”, the Potency [7] was “inactive” and the Potency [11] was “inactive”.
With COc1ccc2c(c1OC)CN1CCc3cc4c(cc3C1C2)OCO4 (centres undefined) the cell viability, % of control (lower = more cytotoxic) [1] was 173%, the viability (% of control) [2] was 62.2% and the Potency [3] was “inactive”. The outcome [4] was “inactive”, the Potency [6] was “inactive” and the Potency [13] was “inactive”. The Potency [14] was 9.2 µM (active), the Potency [7] was “inactive” and the Potency [11] was “inactive”.
For Cn1cc(C2=C(c3cn(C4CCN(Cc5ccccn5)CC4)c4ccccc34)C(=O)NC2=O)c2ccccc21, the Potency [15] was 4.18 µM (active), the cell viability, % of control (lower = more cytotoxic) [1] was 265% and the viability (% of control) [2] was 14.5%. The Potency [3] was “inactive”, the outcome [4] was “inactive” and the Potency [5] was 10.5 µM (active). For the same molecule, the Potency [16] was “inactive”, the Potency [14] was “inactive” and the Potency [7] was “inactive”. The Potency [11] was “inactive”.
For Cn1c(CCCC(=O)O)nc2cc(N(CCCl)CCCl)ccc21, the Potency [15] was “inactive”, the Potency [12] was “inactive” and the cell viability, % of control (lower = more cytotoxic) [1] was 53.7%. For the same molecule, the viability (% of control) [2] was 6.62%, the Potency [3] was “inactive” and the outcome [4] was “inactive”. For the same molecule, the Potency [6] was “inactive”, the Potency [13] was “inactive” and the Potency [17] was “inactive”. For the same molecule, the outcome [18] was “inactive”, the Potency [16] was “inactive” and the IC50 (viability decrease) [10] was “inactive”. For the same molecule, the Potency [19] was “inactive”, the Potency [7] was “inactive” and the Potency [11] was “inactive and 20.9 µM (active)”.
In the case of COC1(CS(=O)c2ccccc2)CCN(CCc2c[nH]c3ccc(F)cc23)CC1 (centres undefined), the Potency [12] is reported as “inactive”, the cell viability, % of control (lower = more cytotoxic) [1] is reported as 66.1% and the viability (% of control) [2] is reported as 80.6%. For the same molecule, the Potency [3] was 20.9 µM (active), the outcome [4] was “inactive” and the IC50 (viability decrease) [10] was “inactive”. The Potency [19] was “inactive”, the Potency [7] was “inactive” and the Potency [11] was “inactive”.
With Cc1sc2c(c1C)C(c1ccc(Cl)cc1)=N[C@@H](CC(=O)OC(C)(C)C)c1nnc(C)n1-2 the Potency [15] was 0.0743 µM (active), the Potency [12] was 10.5 µM (active) and the cell viability, % of control (lower = more cytotoxic) [1] was 1.32%. The viability (% of control) [2] was 2.41%, the Potency [3] was “inactive” and the outcome [4] was “inactive”. For the same molecule, the Potency [5] was 16.6 µM (active), the Potency [19] was 4.18 µM (active) and the Potency [7] was 0.469 µM (active).
For O=C1CC[C@@]2(O)[C@H]3Cc4ccc(O)c5c4[C@@]2(CCN3CC2CC2)[C@H]1O5, the cell viability, % of control (lower = more cytotoxic) [1] was 200%, the viability (% of control) [2] was 62% and the Potency [3] was “inactive”. For the same molecule, the outcome [4] was “inactive”, the Potency [5] was “inactive” and the Potency [6] was “inactive”. For the same molecule, the Potency [13] was “inactive”, the Potency [14] was “inactive” and the Potency [7] was “inactive”. The Potency [11] was “inactive”.
With Oc1ccc(Cl)cc1Cc1ccccc1 the Potency [3] was “inactive”, the outcome [4] was “inactive” and the Potency [6] was “inactive”. For the same molecule, the Potency [13] was “inactive”, the Potency [7] was “inactive” and the Potency [11] was “inactive”.
In the case of Oc1cccc2cccnc12, the Potency [3] is reported as “inactive”, the outcome [4] is reported as “inactive” and the Potency [6] is reported as “inactive”. The Potency [13] was “inactive”, the Potency [7] was “inactive” and the Potency [11] was 14.1 µM (active) and inactive.
With NCCc1cc(O)c(O)cc1O the Potency [3] was “inactive”, the outcome [4] was “inactive” and the Potency [6] was “inactive”. For the same molecule, the Potency [13] was “inactive”, the Potency [7] was “inactive” and the Potency [11] was “inactive”.
With O=C(O)c1ccc2[nH]cc(CCCCN3CC=C(c4ccccc4)CC3)c2c1 the Potency [3] was “inactive”, the outcome [4] was “inactive” and the Potency [6] was “inactive”. For the same molecule, the Potency [13] was “inactive”, the Potency [7] was “inactive” and the Potency [11] was “inactive”.
With CC(C)(C)NCC(O)c1cc(Cl)c(N)c(Cl)c1 (centres undefined) the Potency [3] was “inactive”, the outcome [4] was “inactive” and the Potency [6] was “inactive”. The Potency [13] was “inactive”, the Potency [7] was “inactive” and the Potency [11] was “inactive”.
